The campaign covered roughly 5,500 compounds. About 2,000 (36%) were called active. Not shown: some 18% with an inconclusive outcome. Cut-off read from the data, not from the text of the source: active = normalized growth mostly below about 0.91 (no sharp cut-off); inconclusive = no clear call, values can overlap the other calls; inactive = mostly above about 0.92. The list shows a part of the results.
Test: chemical genetic growth profiling, strain panel (AID 1159580);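 note: tested at 20 µM; growth read once vehicle control cultures reached saturation at 30 °C; 1 = growth at the plate median or of vehicle wells; lower values mean less growth of the strain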
Conditions: growth OD

Measured: normalized growth

CC(C(=O)O)c1ccc(N2Cc3ccccc3C2=O)cc1 (configuration not stated)
active: S. cerevisiae deletion strains, locus YNL322C, strain KRE1 (second series), hits give low values 0.818
inactive: S. cerevisiae deletion strains, locus YKL009W, strain mrt4, hits give low values 0.998 | S. cerevisiae deletion strains, locus YKL068W, hits give low values 1 | S. cerevisiae deletion strains, locus YKL085W, strain MDH1 (second series), hits give low values 0.99 | S. cerevisiae deletion strains, locus YKL085W, strain MDH1, hits give low values 0.99 | S. cerevisiae deletion strains, locus YKL160W, strain elf1, hits give low values 0.986 | S. cerevisiae deletion strains, locus YKL190W, strain CNB1, hits give low values 1.01 | S. cerevisiae deletion strains, locus YKR001C, strain vps1, hits give low values 0.976 | S. cerevisiae deletion strains, locus YKR026C, strain gcn3, hits give low values 0.986 | S. cerevisiae deletion strains, locus YKR091W, strain srl3, hits give low values 0.983 | S. cerevisiae deletion strains, locus YLL001W, strain dnm1, hits give low values 0.96 | S. cerevisiae deletion strains, locus YLL026W, hits give low values 0.988 | S. cerevisiae deletion strains, locus YLL041C, strain sdh2, hits give low values 0.99 | S. cerevisiae deletion strains, locus YLR027C, strain aat2, hits give low values 0.985 | S. cerevisiae deletion strains, locus YLR039C, strain RIC1, hits give low values 0.994 | S. cerevisiae deletion strains, locus YLR058C, strain SHM2, hits give low values 1.01 | S. cerevisiae deletion strains, locus YLR102C, strain apc9, hits give low values 0.992 | S. cerevisiae deletion strains, locus YLR113W, strain HOG1, hits give low values 0.984 | S. cerevisiae deletion strains, locus YLR221C, strain rsa3, hits give low values 0.928 | S. cerevisiae deletion strains, locus YLR258W, strain gsy2, hits give low values 0.976 | S. cerevisiae deletion strains, locus YLR262C, strain YPT6 (second series), hits give low values 0.966 | S. cerevisiae deletion strains, locus YLR262C, strain YPT6, hits give low values 1.03 | S. cerevisiae deletion strains, locus YLR268W, strain sec22, hits give low values 0.997 | S. cerevisiae deletion strains, locus YLR320W, strain mms22, hits give low values 0.918 | S. cerevisiae deletion strains, locus YLR330W, strain CHS5, hits give low values 1.01 | S. cerevisiae deletion strains, locus YLR342W, strain FKS1 (second series), hits give low values 1.01 | S. cerevisiae deletion strains, locus YLR342W, strain FKS1, hits give low values 0.981 | S. cerevisiae deletion strains, locus YLR357W, strain rsc2, hits give low values 0.957 | S. cerevisiae deletion strains, locus YLR370C, strain arc18, hits give low values 0.974 | S. cerevisiae deletion strains, locus YLR371W, strain rom2, hits give low values 0.995 | S. cerevisiae deletion strains, locus YLR384C, strain iki3, hits give low values 0.984 | S. cerevisiae deletion strains, locus YLR418C, strain cdc73, hits give low values 0.951 | S. cerevisiae deletion strains, locus YML016C, strain PPZ1, hits give low values 1.02 | S. cerevisiae deletion strains, locus YML032C, strain rad52, hits give low values 0.975 | S. cerevisiae deletion strains, locus YML120C, strain ndi1, hits give low values 0.934 | S. cerevisiae deletion strains, locus YML124C, strain tub3, hits give low values 0.993 | S. cerevisiae deletion strains, locus YMR058W, strain fet3, hits give low values 0.984 | S. cerevisiae deletion strains, locus YMR078C, strain ctf18, hits give low values 0.995 | S. cerevisiae deletion strains, locus YMR125W, strain sto1, hits give low values 0.973 | S. cerevisiae deletion strains, locus YMR129W, hits give low values 0.986 | S. cerevisiae deletion strains, locus YMR205C, strain PFK2, hits give low values 0.98 | S. cerevisiae deletion strains, locus YMR223W, strain ubp8, hits give low values 0.98 | S. cerevisiae deletion strains, locus YMR231W, strain pep5, hits give low values 0.988 | S. cerevisiae deletion strains, locus YMR307W, strain GAS1, hits give low values 1.07 | S. cerevisiae deletion strains, locus YNL067W, strain RPL9B, hits give low values 1.01 | S. cerevisiae deletion strains, locus YNL071W, strain lat1, hits give low values 0.999 | S. cerevisiae deletion strains, locus YNL153C, strain GIM3, hits give low values 1.01 | S. cerevisiae deletion strains, locus YNL183C, strain NPR1, hits give low values 0.941 | S. cerevisiae deletion strains, locus YNL209W, strain ssb2, hits give low values 0.973 | S. cerevisiae deletion strains, locus YNL233W, strain BNI4, hits give low values 1.01 | S. cerevisiae deletion strains, locus YNL248C, strain rpa49, hits give low values 0.968 | S. cerevisiae deletion strains, locus YNL250W, strain rad50, hits give low values 1.01 | S. cerevisiae deletion strains, locus YNL271C, strain bni1, hits give low values 0.984 | S. cerevisiae deletion strains, locus YNL298W, strain CLA4, hits give low values 0.981 | S. cerevisiae deletion strains, locus YNL307C, strain MCK1, hits give low values 0.986 | S. cerevisiae deletion strains, locus YNL322C, strain KRE1, hits give low values 1.01 | S. cerevisiae deletion strains, locus YNR049C, strain mso1, hits give low values 0.987 | S. cerevisiae deletion strains, locus YNR052C, strain pop2, hits give low values 0.989 | S. cerevisiae deletion strains, locus YOL006C, strain TOP1, hits give low values 0.975 | S. cerevisiae deletion strains, locus YOL012C, strain htz1 1.17 | S. cerevisiae deletion strains, locus YOL147C, strain pex11, hits give low values 0.991 | S. cerevisiae deletion strains, locus YOR001W, strain rrp6, hits give low values 0.981 | S. cerevisiae deletion strains, locus YOR061W, strain CKA2, hits give low values 1.02 | S. cerevisiae deletion strains, locus YOR069W, strain VPS5, hits give low values 1.01 | S. cerevisiae deletion strains, locus YOR070C, strain gyp1, hits give low values 0.982 | S. cerevisiae deletion strains, locus YOR080W, strain dia2, hits give low values 0.987 | S. cerevisiae deletion strains, locus YOR083W, strain WHI5, hits give low values 0.965 | S. cerevisiae deletion strains, locus YOR106W, strain vam3, hits give low values 0.957 | S. cerevisiae deletion strains, locus YOR136W, strain idh2, hits give low values 0.991 | S. cerevisiae deletion strains, locus YOR144C, strain elg1, hits give low values 0.995 | S. cerevisiae deletion strains, locus YOR184W, strain ser1, hits give low values 0.963 | S. cerevisiae deletion strains, locus YOR231W, strain MKK1, hits give low values 0.973 | S. cerevisiae deletion strains, locus YOR265W, strain rbl2, hits give low values 0.982 | S. cerevisiae deletion strains, locus YOR270C, strain vph1, hits give low values 1.03 | S. cerevisiae deletion strains, locus YOR290C, strain snf2, hits give low values 0.917 | S. cerevisiae deletion strains, locus YOR316C, strain cot1, hits give low values 0.998 | S. cerevisiae deletion strains, locus YPL051W, strain arl3, hits give low values 0.995 | S. cerevisiae deletion strains, locus YPL078C, strain atp4, hits give low values 0.984 | S. cerevisiae deletion strains, locus YPL106C, strain sse1, hits give low values 0.984 | S. cerevisiae deletion strains, locus YPL240C, strain hsp82, hits give low values 0.99 | S. cerevisiae deletion strains, locus YPL256C, strain CLN2, hits give low values 0.984 | S. cerevisiae deletion strains, locus YPR119W, strain clb2, hits give low values 0.993 | S. cerevisiae deletion strains, locus YPR141C, strain kar3, hits give low values 1.01 | S. cerevisiae deletion strains, locus YPR163C, strain tif3, hits give low values 0.996 | S. cerevisiae deletion strains, locus YPR167C, strain met16, hits give low values 0.982 | S. cerevisiae deletion strains, strain wtn01, hits give low values 0.987 | S. cerevisiae strains, strain wild type, hits give low values 1.01

Reference: PubChem BioAssay AID1159580 (chemical genetic matrix, 2015)
